Experimental data from the supplement of paper PMC3545927.
The list shows a part of the results. The true hit rate is not given.

Biological target: furin, P09958
Test: furin cleavage Z-score vs untreated control; higher = more cleavage, active = 3.5 or more, inactive = 1 or less, 8 variable residues between constant flanks
Summary of the method: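 Abundance of DNA freed from bead-bound 8-mer peptide–cDNA fusions by purified furin was measured as sequencing read counts after PCR adapter tagging. Cutting ran 7.5, 15 or 30 min in 0.01 ml of 50 mM HEPES pH 7.5 with CaCl2 and NaCl at 1:10 enzyme:substrate. The cleavage Z-score expresses these log counts against furin-free reactions after lowess adjustment and median absolute deviation scaling.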

Chain of furin, P09958 (P09958 whole entry): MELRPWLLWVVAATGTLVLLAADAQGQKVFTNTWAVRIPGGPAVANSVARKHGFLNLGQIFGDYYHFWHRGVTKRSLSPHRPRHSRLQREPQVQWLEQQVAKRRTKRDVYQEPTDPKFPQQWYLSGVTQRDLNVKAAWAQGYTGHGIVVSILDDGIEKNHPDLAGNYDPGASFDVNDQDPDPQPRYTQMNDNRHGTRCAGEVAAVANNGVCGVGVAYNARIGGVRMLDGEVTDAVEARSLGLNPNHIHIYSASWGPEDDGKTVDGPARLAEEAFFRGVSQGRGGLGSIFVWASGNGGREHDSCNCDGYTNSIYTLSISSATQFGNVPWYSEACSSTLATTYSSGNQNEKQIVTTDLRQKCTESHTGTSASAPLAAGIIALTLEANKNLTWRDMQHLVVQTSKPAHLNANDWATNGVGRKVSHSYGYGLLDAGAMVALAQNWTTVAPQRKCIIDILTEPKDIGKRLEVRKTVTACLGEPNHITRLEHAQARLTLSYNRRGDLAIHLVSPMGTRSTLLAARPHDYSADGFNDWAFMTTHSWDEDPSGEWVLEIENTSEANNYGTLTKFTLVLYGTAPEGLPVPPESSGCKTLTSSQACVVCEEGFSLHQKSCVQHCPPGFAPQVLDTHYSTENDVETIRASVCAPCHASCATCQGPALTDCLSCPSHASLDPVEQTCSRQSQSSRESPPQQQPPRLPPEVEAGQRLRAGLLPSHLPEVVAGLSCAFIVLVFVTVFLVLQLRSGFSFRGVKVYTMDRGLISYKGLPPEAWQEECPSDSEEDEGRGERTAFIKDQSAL

Row | Sequence | furin cleavage Z-score (7.5 min) | furin cleavage Z-score (15 min) | furin cleavage Z-score (30 min)
1 | CAGKRRFRRQAGNASASA [FS-783] | 8.34 (active) | 7.16 (active) | 6.56 (active)
2 | CAKARRFVEQAGNASASA [FS-2121] | -0.772 (inactive) | 0.447 (inactive) | -0.0659 (inactive)
3 | CAGMLRQRRPAGNASASA [FS-1001] | -1.01 (inactive) | -1.53 (inactive) | -1.03 (inactive)
4 | CAGRHCVRRSAGNASASA [FS-163] | 3.46 | 4.86 (active) | 4.64 (active)
5 | CAFAERQRRSAGNASASA [FS-1588] | 11.1 (active) | 11 (active) | 10.4 (active)
6 | CAFAERSGRGAGNASASA [FS-1322] | -0.454 (inactive) | 0.465 (inactive) | 0.178 (inactive)
7 | CAGHGRQERSAGNASASA [FS-530] | 1.31 | 3.84 (active) | 3.39
8 | CAGTTRQRRSAGNASASA [FS-1458] | 9.35 (active) | 9.67 (active) | 7.94 (active)
9 | CAGSSGGPLLAGNASASA [HC742] | -1.42 (inactive) | -0.944 (inactive) | -0.396 (inactive)
10 | CAEVPCHRPQAGNASASA [HC2422] | 1.53 | 0.977 (inactive) | -0.457 (inactive)
11 | CAHVCCSMSYAGNASASA [HC1995] | -0.946 (inactive) | -0.551 (inactive) | -0.241 (inactive)
12 | CASTPCSAHGAGNASASA [HC2576] | -0.871 (inactive) | 0.825 (inactive) | -0.885 (inactive)
13 | CAIKLGALTGAGNASASA [HC630] | -0.745 (inactive) | -0.643 (inactive) | -1.94 (inactive)
14 | CAGMMLAEQFAGNASASA [HC1021] | 0.171 (inactive) | 0.335 (inactive) | -0.461 (inactive)
15 | CARHRRQRRSAGNASASA [FS-707] | 10.1 (active) | 10.5 (active) | 8.1 (active)
16 | CARHRRLRGPAGNASASA [FS-1825] | -1.67 (inactive) | -0.893 (inactive) | -1.28 (inactive)
17 | CASKRDHRRSAGNASASA [FS-1411] | 1.79 | -0.35 (inactive) | 0.449 (inactive)
18 | CASCARHRRSAGNASASA [FS-90] | 4.64 (active) | 3.79 (active) | 4.71 (active)
19 | CAMEECSQKLAGNASASA [HC1754] | 1.17 | 0.659 (inactive) | 1.26
20 | CATTMRSPVFAGNASASA [HC762] | -1.56 (inactive) | -0.725 (inactive) | -0.54 (inactive)
21 | CARMRRALVFAGNASASA [FS-3001] | 4.84 (active) | 4.35 (active) | 6.45 (active)
22 | CARDGRDGTPAGNASASA [FS-2000] | 0.0974 (inactive) | -0.249 (inactive) | 0.34 (inactive)
23 | CARMRRPPGGAGNASASA [FS-2496] | -0.899 (inactive) | -0.697 (inactive) | -0.784 (inactive)

Row | Sequence | furin cleavage Z-score (7.5 min) | furin cleavage Z-score (15 min) | furin cleavage Z-score (30 min)
24 | CARMRRRPGPAGNASASA [FS-2725] | 0.305 (inactive) | 1.58 | 1.1
25 | CARMRRDGWPAGNASASA [FS-2723] | 2.95 | 4.8 (active) | 5.65 (active)
26 | CACAWYELTPAGNASASA [HC923] | -0.0785 (inactive) | 0.676 (inactive) | -1.48 (inactive)
27 | CARMTRSVDNAGNASASA [FS-2396] | 10.7 (active) | 10.3 (active) | 7.86 (active)
28 | CAEVVTSTKVAGNASASA [HC2234] | 0.581 (inactive) | 0.63 (inactive) | -0.359 (inactive)
29 | CARFRRGLDNAGNASASA [FS-1704] | 10.1 (active) | 8.75 (active) | 7.17 (active)
30 | CARELRNVGVAGNASASA [FS-1695] | -1.56 (inactive) | 0.756 (inactive) | -0.781 (inactive)
31 | CARMVRSVKVAGNASASA [FS-1754] | 3.01 | 4.69 (active) | 6.85 (active)
32 | CARFRRGARSAGNASASA [FS-1703] | 10.1 (active) | 10.3 (active) | 8.23 (active)
33 | CARTTRSVVHAGNASASA [FS-2837] | -0.34 (inactive) | 0.171 (inactive) | 0.71 (inactive)
34 | CAMHECSQHLAGNASASA [HC1695] | 0.819 (inactive) | 2.72 | 1.59
35 | CAFQVAHLHAAGNASASA [HC772] | -0.105 (inactive) | -0.994 (inactive) | -1.62 (inactive)
36 | CAEVVTSMWVAGNASASA [HC2206] | 0.942 (inactive) | -0.688 (inactive) | -0.185 (inactive)
37 | CACTANHDSPAGNASASA [HC1268] | -0.651 (inactive) | -0.843 (inactive) | -2.03 (inactive)
38 | CADLLEDNVTAGNASASA [HC1433] | 0.275 (inactive) | -2.11 (inactive) | -1.66 (inactive)
39 | CAGNLPGCSFAGNASASA [HC244] | -0.0639 (inactive) | 0.93 (inactive) | -0.123 (inactive)
40 | CAYSALHKRQAGNASASA [FS-1505] | 1.15 | -1.98 (inactive) | 1.13
41 | CARPKRSKRQAGNASASA [FS-1068] | 12.3 (active) | 11.8 (active) | 9.11 (active)
42 | CARPKRKGKCAGNASASA [FS-1761] | 0.0893 (inactive) | 0.774 (inactive) | 1.28
43 | CALPFRSKRQAGNASASA [FS-684] | 9.98 (active) | 10.9 (active) | 7.98 (active)
44 | CAMEECSQHCAGNASASA [HC1780] | 1.81 | -0.183 (inactive) | 1.82
45 | CALHKREKRQAGNASASA [FS-1023] | 13.9 (active) | 12.1 (active) | 10.2 (active)
46 | CARPKRSHHCAGNASASA [FS-2399] | 4.25 (active) | 6.93 (active) | 6.58 (active)
